Tg IFNy HTS = T. gondii growth inhibition under IFN-gamma; Toxoplasma gondii growth in IFN-gamma-treated host cells; hits give low values; activity change, negative = inhibition, % (concentration not given with the values); 3.8% of 69,000 active; in the data active = activity change below about -70%, passing the limit was not always enough;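 also: host cells are HeLa cells infected with Toxoplasma gondii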
The depositor's hits bear a star; ! = a repeat was not active. The sample as a whole holds a higher share of hits than the screen did.

SMILES	Tg IFNy HTS
CS(=O)(=O)N1C[C@@H]2c3ccccc3CN[C@@H]2C1	-11.2
CCOC(=O)c1ccc(NC(=O)c2cc3cccnc3n(Cc3ccc(F)cc3)c2=O)cc1	25.9
N#Cc1cccc(CN2CCC3NC(=O)CC32)c1 (stereo not given)	21.0
O=C(Nc1ccc(F)c(Cl)c1)c1cc2cccnc2n(Cc2ccc(F)cc2)c1=O	-1.6
CCS(=O)(=O)NC[C@@]12COC[C@H]1CN(Cc1c(C)noc1C)C2	-20.4
CN1CCC2OCCCC2(COc2ncccc2F)C1 (stereo not given)	-4.4
C=C1[C@@H](C)[C@H]2[C@H](Cc3ccccc3)NC(=O)[C@]23OC(=O)/C=C/[C@H](O)CCC[C@@H](C)C/C=C/[C@H]3[C@@H]1O	-97.7*
C=CCN1CCN(Cc2nccn2C)Cc2cccnc21	-6.4
C1COC2CCNCC2(COCC2CC2)C1 (stereo not given)	57.4
CC1=CC[C@@H]2CN(Cc3cc(=O)[nH]c(=O)[nH]3)C[C@@H]2C1	10.3
Cc1nccnc1N1C[C@H](c2cccc(F)c2F)[C@@H]2[C@H]1C1CCN2CC1	-4.7
C[C@H](N)Cn1ccc2cc(F)c(Cl)cc21	1.8
Cc1ccc(-c2cccc3c2CCNC3)nn1	-0.1
COc1ccc(C2=NCC(=O)N(Cc3nc(-c4ccccc4)oc3C)c3sccc32)cc1	-95.2*
c1ccc(Cn2ccnc2)cc1	-2.5
CCN1C[C@@H]2N(c3ncccn3)CCC[C@@]2(C(=O)NCC2CC2)C1	10.5
O=C(NCc1ccc(Cl)cc1)c1cc2cccnc2n(Cc2ccc(F)cc2)c1=O	-56.5
COc1cc2c(cc1OC)[C@@H]1C(=O)c3ccc(OC)c(CC=C(C)C)c3O[C@@H]1CO2	21.4
CN(C)C(=O)Oc1ccc(Br)cc1C(=O)Nc1ccc(F)c(Cl)c1	-100.7*
CS(=O)(=O)CC(=O)N1CCCC2(CCNC2)C1 (stereo not given)	3.8
Cc1nn(CCNC(C)Cn2ccnc2)c(C)c1Cl (stereo not given)	-2.7
COc1ccc2c(c1)C1(CCN(C(=O)C3(c4ccccc4)CCCC3)CC1)CC2CC(=O)O (stereo not given)	-15.2
COc1ccc(NC(=O)c2cc3cccnc3n(Cc3ccc(Cl)cc3)c2=O)cc1OC	58.4
C[C@]12CCC(=O)C=C1CCC1C2CC[C@@]2(C)C1CC[C@@H]2O (stereo not given in full)	-87.5*
Cc1nn(C)c(Cl)c1CN1CCC2(CCCNC2)C1 (stereo not given)	-62.7
SMILES	Tg IFNy HTS
CC(=O)OCC1=C(C(=O)O)N2C(=O)[C@@H](NC(=O)CCCC(N)C(=O)O)C2SC1.[Zn] (stereo not given in full)	26.9
CN1C2CCN(c3ncc(F)cn3)CC2C[C@H]1Cn1cncn1 (stereo not given in full)	7.8
CC12CCC3C4CCCC=C4CCC3C1CCC2O (stereo not given)	-58.9
Clc1ccc(CSC(Cn2ccnc2)c2ccc(Cl)cc2Cl)cc1 (stereo not given)	-83.6*
Cc1cc(C)c2c(CC(=O)N(CCN(C)C)C3CCS(=O)(=O)C3)c(C)[nH]c2c1 (stereo not given)	140.4
C=CCOC1C2CCC1N(Cc1cccc(C)n1)CCO2 (stereo not given)	-71.0*
Cc1oc(-c2ccccc2)nc1CN1C(=O)CN=C(c2ccc(F)cc2)c2c1sc(C)c2C	-40.1
O=C(NC1CCCCCCCCCCC1)c1cc2cccnc2n(Cc2ccccc2)c1=O	74.8
O=C(O)CN1C[C@H]2CCN(c3cccnc3)C(=O)[C@H]2C1	-20.4
Cc1ccc(CN2C[C@@H]3OCCN(c4ncccn4)[C@H]3C2)s1	-65.8
C#CC1(O)CCC2C3CCC4=CC(=O)CCC4(C)C3CCC21C (stereo not given)	-42.6
CCO[C@@H]1C[C@@H]2CN(C(=O)c3ccncc3)CCN2C1	25.1
COc1ccc(NC(=O)c2cc3cccnc3n(Cc3ccc(F)cc3)c2=O)c(OC)c1	-5.9
CC(C)(C)CC(=O)N1C[C@H]2C[C@@H]1CN2	37.2
O=C(c1ccccn1)N1C[C@@H]2OCCN(CC3CCCO3)[C@H]2C1 (stereo not given in full)	-36.2
CN1C(=O)CN=C(c2ccccc2)c2cc(Cl)ccc21	-1.8
CC[C@@H]1[C@@H](C)O[C@@](O)([C@@H](C)[C@H](O)[C@H](C)[C@H]2OC(=O)/C=C/C=C/[C@H](C)[C@H]([C@@H](C)[C@@H](O)[C@H](C)[C@@]3(O)C[C@@H](O[C@H]4C[C@H](O)[C@H](O)[C@H](C)O4)[C@H](CC)[C@@H](C)O3)OC(=O)/C=C/C=C/[C@H]2C)C[C@H]1O[C@H]1C[C@H](O)[C@H](O)[C@H](C)O1	-74.8*
COc1ccccc1[C@@H]1CN(C(=O)c2cc(=O)[nH]c(=O)[nH]2)[C@@H]2C3CCN(CC3)[C@@H]21	6.3
Cc1cnc(N2CCCC3(CCCN3Cc3cccnc3)C2)nc1 (stereo not given)	-14.3
C[C@]1(O)CC[C@H]2[C@@H]3CCC4=CC(=O)CC[C@]4(C)[C@@]3(F)[C@@H](O)C[C@@]21C	12.1
CC(C)N1CCO[C@@H]2CN(Cc3nccs3)C[C@@H]21	5.3
CC(=O)N1CC(C(=O)O)CN2CCN(Cc3ccncc3)CC2C1 (stereo not given)	-36.3
Cc1cccc(CN2CC[C@@H]3OCCN(S(=O)(=O)C4CC4)[C@@H]3C2)n1	-3.8
CC(C)(C)CN1CC2CN(C(=O)CCc3cccnc3)CC2C1 (stereo not given)	14.8
CN1C[C@H]2COC[C@H](CC(=O)Nc3cccnc3)[C@H]2C1	-9.6
SMILES	Tg IFNy HTS
COCCN1CCOCC12CCN(C(=O)c1conc1C)CC2	-23.7
COc1ccc2c(c1)C1(CCN(C(=O)c3scnc3C)CC1)CC2CC(=O)O (stereo not given)	-9.3
C[C@]12CC[C@H]3[C@@H](CCC4=CC(=O)CC[C@@H]43)[C@@H]1CC[C@@H]2O	-76.2*
CN(C)CC1CCC2(COCCN(Cc3cccnc3)C2)O1 (stereo not given)	-28.1
CC(C)[C@]12O[C@H]1[C@@H]1O[C@]13[C@]1(O[C@H]1C[C@H]1C4=C(CC[C@@]13C)C(=O)OC4)[C@@H]2O	-82.9*
CCCCCCC(C)(C)c1ccc(C2CC(O)CCC2CCCO)c(O)c1 (stereo not given)	-79.1*
C[C@]12CC[C@@H]3c4ccc(O)c(O)c4CC[C@H]3[C@@H]1CC[C@@H]2O	35.5
COc1cc2c(cc1OC)[C@@H]1C(=O)c3ccc4c(c3O[C@@H]1CO2)CC(C(C)C)O4 (stereo not given in full)	-81.5*
N[C@@H](Cc1ccc(O)cc1)C(=O)NCC(=O)NCC(=O)O	-5.6
CCN1CC[C@@H]2[C@H]1CCN2Cc1cnn(C)c1	0.1
Clc1ccc(COC(Cn2ccnc2)c2ccc(Cl)cc2Cl)cc1 (stereo not given)	-74.7*!
Cn1cc(C(=O)NCc2cncc3c2CCNC3)cn1	4.2
CN1C(=O)C(C(=O)/C=C/c2ccc(Br)cc2)C2CC1(C)Oc1ccc(Cl)cc12 (stereo not given)	3.9
Cc1ccc(NC(=O)c2cc3cccnc3n(Cc3ccccc3F)c2=O)cc1Cl	39.3
COc1ccc2c(c1)C1(CCN(C(=O)c3nn(C)c4ccccc34)CC1)CC2CC(=O)O (stereo not given)	-74.5*
Cc1ccc(-c2cc(C(=O)N3C[C@H]4C[C@@H](C3)c3cccc(=O)n3C4)n[nH]2)o1	2.2
CN1CCN(Cc2cccnc2)C(=O)C12CCN(S(C)(=O)=O)CC2	6.8
c1cnc(N2CCO[C@H]3CN(Cc4cccs4)C[C@@H]32)nc1	-71.1*
